# HT1080 IDH1KD tx: HT-1080 IDH1 knockdown cell toxicity (counter line); HT-1080 IDH1 knockdown viability, ATP luminescence, 48 h; Potency, µM (titrated, usually from 46.1 µM), for the others: at the top dose activity, negative = toxicity, actives largely listed as cytotoxic; 360,000 tested, 2% active;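 note: potency is the fitted concentration of half-maximal effect; 0% = DMSO wells and -100% = cell-free medium wells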
#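 IDH1KD HT-1080 cells, 750/well, RPMI + 5% FBS; compound pinned after 2 h settling; 48 h, 37 °C; CellTiter-Glo luminescence; % activity normalised to DMSO and no-cell wells; curves fitted, classed by r2 and efficacy.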
# TDP1 cell CPT: DT40-hTDP1 cell growth loss with CPT; chicken DT40 Tdp1-/-;hTDP1 cells + 20 nM CPT, ATP luminescence, 48 h; AID 686979; 420,000 tested, 12% active; Potency, µM (top dose mostly 46.2 µM), for the others: top-dose activity change, negative = growth inhibition, usual class: inhibitors; note: potency is the fitted concentration of half-maximal effect; nearly all actives have a fitted effect of over 55% in size
#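 Chicken DT40 Tdp1-/- cells stably complemented with human TDP1 were seeded at 400 cells/well in medium containing 20 nM camptothecin, exposed to pin-transferred compounds, and grown at 37 °C for at least 48 hr. Viability was read as ATP luminescence.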
# DT40 TDP1 no CPT: qHTS for Inhibitors of human tyrosyl-DNA phosphodiesterase 1 (TDP1): qHTS in cells in absence of CPT. Potency, µM (top dose mostly 46.2 µM), for inactives: at the top dose activity change, negative = growth inhibition, actives largely listed as inhibitors. DT40 Tdp1-/- hTDP1 cells, no CPT, ATP luminescence, 48 h. 420,000 tested, 15% active; note: potency is the fitted concentration of half-maximal effect; nearly all actives have a fitted effect of over 55% in size
#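 A cellular qHTS used chicken DT40 cells lacking endogenous Tdp1 but carrying stably transfected human TDP1. Compounds were applied without camptothecin, and cell growth kinetics were judged by ATP-dependent luminescence after ≥48 hr.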
# IL-1B inflam inh: inflammasome signaling inhibition, IL-1 beta readout. 360,000 tested, 4.7% active. AID 743279. activity change, % at 57.5 µM. THP-1 LPS/ATP IL-1B secretion, AlphaLISA, 16 h; hits give low values; in the data active = activity change below about -50%; inconclusive = mostly about -30% to -49%
#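 THP-1 cells pretreated 1 hr with compounds (up to 57.5 uM final), then stimulated with LPS (250 ng/mL final) plus ATP (1.25 mM final); secreted IL-1B measured by AlphaLISA after 16 hr, decreased signal indicating inhibition.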
# ELG1 repair inh: inhibitors of ELG1-dependent DNA repair in HEK293T cells; HEK293T ELG1-luciferase reporter, luminescence, 16 h; DNA damage induced by 5-fluorouridine; Potency, µM (doses to about 46.1 µM), inactives show at the top dose activity change, negative = inhibition, hits mostly inhibitors; 330,000 tested, 2.3% active; AID 504467; note: potency is the fitted concentration of half-maximal effect; nearly all actives have a fitted effect of over 55% in size
#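 Reporter activity after DNA damage by 5-fluorouridine is monitored. Compound-treated cells incubate 16 hr at 37 °C, then ONE-Glo is added for 30 min before luminescence reading.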
# HT1080-NT tox: kills 2HG-producing HT-1080-NT fibrosarcoma cells; 360,000 tested, 1.6% active; Potency, µM (highest dose often 46.1 µM), for the others: at the top dose activity, negative = less viability, most hits filed as cytotoxic; AID 686970; HT-1080-NT fibrosarcoma viability, CellTiter-Glo ATP luminescence, 48 h;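 note: NT is the 2HG producing partner of a matched IDH1 knockdown line; potency is the fitted concentration of half-maximal effect; 0% = DMSO-treated cells and -100% = media-only wells without cells; nearly all actives have a fitted effect of over 55% in size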
#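 Luminescent CellTiter-Glo readout after 48 hours of compound exposure at 37 degrees C defined viability of HT-1080-NT cells. Activity was normalized to DMSO wells and cell-free media wells; concentration-response curves were fitted and assigned curve classes.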
# * = called active by the depositor; u = inconclusive; x = no result shown; [ ] = dose if it differs, or a comment. Compounds with a hit are over-represented: about 19% of the library has one in this group of screens. Unless noted, calls come from the whole dose curve; as a rule, active = well fitted curve in the direction sought with a large enough effect; inconclusive = small, poorly fitted or top-dose-only effect, or another doubt; inactive = no such curve, though single readings can be large; an effect the other way counts as inactive or inconclusive. Unless noted, % is set by controls: 0 for no effect and ±100 for the full control effect.
SMILES,HT1080 IDH1KD tx,TDP1 cell CPT,DT40 TDP1 no CPT,IL-1B inflam inh,ELG1 repair inh,HT1080-NT tox
CCOC(=O)c1ccc(NC(=O)Nc2ccc3snnc3c2)cc1,x,u,2.9µM*,x,x,x
COc1ccc(C(C(=O)NCc2ccccc2)N(C(=O)Cn2nnc3ccccc32)c2ccc(F)cc2)cc1 (stereo not drawn),x,u,15µM*,x,x,x
S=C(Nc1ccccc1)N1CCC(C2CCN(C(=S)Nc3ccccc3)CC2)CC1,4%,-2%,2%,-7,u,9%
CCN(Cc1ccncc1)C(=O)c1cc(COc2c(C)cccc2C)on1,-1%,12µM*,u,u,17%,-7%
CCOc1ccc(-c2nnn(CC(=O)N3CCCC(C)C3)n2)cc1 (stereo not drawn),0%,-25%,-3%,-3,-6%,0%
O=C1c2oc3ccccc3c(=O)c2C(c2ccccc2)N1Cc1ccc2c(c1)OCO2 (stereo not drawn),x,-11%,-26%,x,x,x
CC(=O)c1ccc(NC(=O)c2ccc(C)c(S(=O)(=O)N3CCOCC3)c2)cc1,-10%,1%,u,20,u,-20%
Cc1ccc(S(=O)(=O)N2C[C@@H]3CCCC[C@@H]3[C@@H](C)[C@H]2c2cn(Cc3ccccc3)c3ccccc23)cc1,-2%,6.5µM*,7.3µM*,5,u,-2%
COc1cccc(-c2cc(N3CCN(C(=O)c4ccoc4)CC3)n3nc(-c4cccc(Cl)c4)cc3n2)c1,-2%,15µM*,8.2µM*,-6,x,0%
Cc1c(C(=O)N2CCN(C)CC2)sc2ncnc(NCC3(c4ccccc4)CCOCC3)c12,x,-22%,-13%,x,x,x
CC(=O)NCCCS(=O)(=O)O,x,-8%,4%,x,x,x
Cc1cccc(S(=O)(=O)NC(=O)C2(C)CCN2C(=O)C2(c3ccc(Cl)cc3)CCC2)c1 (stereo not drawn),1%,-1%,-13%,38,x,-1%
Cc1ccccc1C(=O)N1CCCC(CCC(=O)N2CCN(c3ccccn3)CC2)C1 (stereo not drawn),-23%,-5%,u,-7,-17%,0%
COc1ccc(NS(=O)(=O)c2ccc(C)c(C(=O)NCc3ccccc3CN3CCCC3)c2)cc1,-7%,u,u,-7,x,-12%
O=C1CC(c2ccccc2)=NN1c1ccccc1,-34%,u,15µM*,-82*,x,u
Cc1ccc(Nc2c(-c3ccccn3)nc3cc(C)ccn23)cc1,5.8µM*,4.6µM*,2.9µM*,-100*,u,5.8µM*
Cc1ccccc1OCC(=O)N/N=C/c1cc2ccccc2nc1Cl,-21%,15µM*,15µM*,-6,-28%,-16%
O=C(NCCCc1nc2ccccc2n1Cc1ccccc1Cl)C1CCCCC1,x,23µM*,18µM*,x,x,x
COc1ccc(NS(=O)(=O)c2ccc(C)c(NC(=O)c3ccc(C)c(S(=O)(=O)N4CCOCC4)c3)c2)cc1,-6%,u,15µM*,-7,u,-12%
CC(Nc1nc(-c2ccccc2O)nc2ccccc12)c1ccccc1 (stereo not drawn),u,u,u,21,u,u
COc1ccc(CCNC(=O)C2CCN(S(=O)(=O)c3c(C)noc3/C=C/c3ccc(C)cc3)CC2)cc1OC,x,-18%,-19%,x,x,x
CCc1c(C)nc2ncnn2c1N1CCCC(C(=O)NCc2ccc3c(c2)OCO3)C1 (stereo not drawn),-9%,u,21µM*,7,u,-5%[9.24 µM]
CCS(=O)(=O)N1CCC(C(=O)Oc2ccc(C(=O)OC)cc2)CC1,-4%,-17%,-12%,17,20%,8%
COc1ccc(COCC(O)CN2CCN(S(=O)(=O)c3c(F)cccc3F)CC2)cc1OC (stereo not drawn),0%,u,u,-5,x,5%
COCC1CCCN(Cc2ccc3c(c2)CN(C(=O)c2ccc(-n4cccn4)cc2)CCO3)C1 (stereo not drawn),x,7%[9.04 µM],0%,x,x,x
SMILES,HT1080 IDH1KD tx,TDP1 cell CPT,DT40 TDP1 no CPT,IL-1B inflam inh,ELG1 repair inh,HT1080-NT tox
Cc1cc2ccccc2c[n+]1C1CCCCC1,x,1.4µM*,0.71µM*,x,x,x
O=C(Nc1ccccc1C(F)(F)F)Nc1c[nH]c(=O)[nH]c1=O,x,-1%,-4%,x,x,x
COc1ccc(S(=O)(=O)N2CCOCC2)cc1NC(=O)CN1CCCC1,11%,10%,12%,15,-2%,9%
COc1ccccc1NC(=O)C1=C(C)NC(=O)NC1c1ccccc1F (stereo not drawn),6%,-1%,-12%,3,-1%,19%
Cc1ccc(Cl)cc1NC(=O)CSc1ccc(C(=O)O)cn1,x,-29%,-3%,x,x,x
CCC(=O)N1CCc2cc(Br)cc(S(=O)(=O)N3CCCC(C(=O)NCc4ccc(C)cc4)C3)c21 (stereo not drawn),x,16µM*,16µM*,x,x,x
Cc1cccc(N2CCN(C(=O)c3cc4ccc5cccnc5c4[nH]3)CC2)c1C,x,23µM*,u,x,x,x
CC(=O)Nc1cccc(NC(=O)Nc2ccc(C)c(Cl)c2)c1,-12%,-3%,-22%,-15,u,0%
C[C@H](O)[C@@H](C(=O)N1CCN(C(=O)OC(C)(C)C)CC1)n1cc(CCCCNC(=O)OC(C)(C)C)nn1,2%,-23%,u,1,-6%,5%
O=c1[nH]c2cc3c(cc2cc1C(c1nnnn1Cc1ccccc1)N1CCCCCC1)OCCO3 (stereo not drawn),-4%,16µM*,u,-15,u,-19%
COC(=O)C(C)Oc1ccc(Cl)c(CN2OCC(C)(C)C2=O)c1 (stereo not drawn),1%,-6%,-17%,30,x,3%
